Experimental data published in the supplement of paper PMC11732987, “Enantioselective OTUD7B fragment discovery through chemoproteomics screening and high-throughput optimisation” (Communications Chemistry, 2025).
A number with no mark means an inactive call.

Legend:
Test in all cases: log2 ratio of Biotin-Ahx-Ub-VS probe labelling (fragment/DMSO); higher = less target engagement (more negative = stronger competition), active = hit call of the paper (q ≤ 0.05, log2 ratio ≤ -1)
Details in all cases: compound concentration: 200 uM; treatment time: 3 h
[1] = biological target: T1, USP19 (UniProt O94966)
T1 sequence (whole entry): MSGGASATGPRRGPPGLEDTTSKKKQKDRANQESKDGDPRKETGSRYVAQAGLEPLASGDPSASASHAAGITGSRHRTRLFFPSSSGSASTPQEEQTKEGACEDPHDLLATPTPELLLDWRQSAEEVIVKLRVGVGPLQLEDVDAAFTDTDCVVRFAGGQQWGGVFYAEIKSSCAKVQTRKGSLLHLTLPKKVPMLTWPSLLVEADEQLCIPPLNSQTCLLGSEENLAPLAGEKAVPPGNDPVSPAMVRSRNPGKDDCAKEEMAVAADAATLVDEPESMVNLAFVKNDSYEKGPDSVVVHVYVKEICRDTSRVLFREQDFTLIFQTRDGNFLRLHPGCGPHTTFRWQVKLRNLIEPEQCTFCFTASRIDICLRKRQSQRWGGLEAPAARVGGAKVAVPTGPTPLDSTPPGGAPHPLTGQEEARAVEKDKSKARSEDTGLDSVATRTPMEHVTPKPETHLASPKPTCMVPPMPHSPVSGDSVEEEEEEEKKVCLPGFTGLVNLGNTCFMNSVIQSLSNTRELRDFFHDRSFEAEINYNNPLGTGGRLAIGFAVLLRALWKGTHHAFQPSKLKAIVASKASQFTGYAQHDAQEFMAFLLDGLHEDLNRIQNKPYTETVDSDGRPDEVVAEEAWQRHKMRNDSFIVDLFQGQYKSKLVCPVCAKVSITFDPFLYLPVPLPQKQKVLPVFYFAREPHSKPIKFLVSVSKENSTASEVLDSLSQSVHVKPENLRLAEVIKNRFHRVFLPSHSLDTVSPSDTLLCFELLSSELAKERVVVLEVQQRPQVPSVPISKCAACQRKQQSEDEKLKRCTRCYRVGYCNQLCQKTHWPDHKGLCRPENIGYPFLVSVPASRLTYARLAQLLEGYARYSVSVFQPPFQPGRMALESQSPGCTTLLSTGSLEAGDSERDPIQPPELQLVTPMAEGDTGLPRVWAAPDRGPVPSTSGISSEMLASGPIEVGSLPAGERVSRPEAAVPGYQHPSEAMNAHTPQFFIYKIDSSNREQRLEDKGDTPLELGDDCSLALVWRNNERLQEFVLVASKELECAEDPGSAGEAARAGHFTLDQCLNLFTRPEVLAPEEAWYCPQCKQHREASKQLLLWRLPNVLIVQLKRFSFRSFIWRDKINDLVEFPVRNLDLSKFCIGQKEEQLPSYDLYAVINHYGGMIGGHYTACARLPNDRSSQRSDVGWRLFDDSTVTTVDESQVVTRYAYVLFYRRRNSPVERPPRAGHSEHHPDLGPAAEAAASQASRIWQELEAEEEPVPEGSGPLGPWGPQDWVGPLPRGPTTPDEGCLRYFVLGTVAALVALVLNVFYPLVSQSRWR
Summary of the method: (§1)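 Labelled DUBs from HEK293T lysate were NeutrAvidin-enriched, digested with LysC and trypsin, and run by diaPASEF LC-MS/MS. Before that, each 495 µg sample in Tris/CHAPS/IGEPAL buffer with protease inhibitors was treated in triplicate with fragment at 200 µM or vehicle for 3 h, then with Biotin-Ahx-Ub-VS at 0.5 µM final for 1 h. Values are average log2 ratios of fragment over vehicle by unpaired t-test, based on global-median-normalised Spectronaut label-free quantities from proteins with ≥2 unique peptides.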

[2] = biological target: T2, USP22 (UniProt Q9UPT9)
T2 sequence (whole entry): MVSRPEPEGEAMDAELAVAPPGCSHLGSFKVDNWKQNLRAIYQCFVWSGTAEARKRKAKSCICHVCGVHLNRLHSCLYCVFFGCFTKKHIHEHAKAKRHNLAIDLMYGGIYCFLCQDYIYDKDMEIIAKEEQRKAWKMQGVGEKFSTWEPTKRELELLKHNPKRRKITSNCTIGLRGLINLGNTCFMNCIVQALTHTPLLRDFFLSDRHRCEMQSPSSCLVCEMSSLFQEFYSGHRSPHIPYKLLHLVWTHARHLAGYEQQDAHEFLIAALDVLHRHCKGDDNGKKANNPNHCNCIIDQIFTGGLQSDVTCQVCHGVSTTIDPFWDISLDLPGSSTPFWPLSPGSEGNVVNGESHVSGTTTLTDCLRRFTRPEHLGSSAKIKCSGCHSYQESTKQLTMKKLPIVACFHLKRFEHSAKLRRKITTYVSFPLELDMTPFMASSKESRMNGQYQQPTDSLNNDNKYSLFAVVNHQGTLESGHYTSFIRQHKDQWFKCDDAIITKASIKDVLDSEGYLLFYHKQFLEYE
Summary of the method: as §1

[3] = biological target: USP24 (UniProt Q9UPU5)
Sequence of USP24 (Q9UPU5 whole entry): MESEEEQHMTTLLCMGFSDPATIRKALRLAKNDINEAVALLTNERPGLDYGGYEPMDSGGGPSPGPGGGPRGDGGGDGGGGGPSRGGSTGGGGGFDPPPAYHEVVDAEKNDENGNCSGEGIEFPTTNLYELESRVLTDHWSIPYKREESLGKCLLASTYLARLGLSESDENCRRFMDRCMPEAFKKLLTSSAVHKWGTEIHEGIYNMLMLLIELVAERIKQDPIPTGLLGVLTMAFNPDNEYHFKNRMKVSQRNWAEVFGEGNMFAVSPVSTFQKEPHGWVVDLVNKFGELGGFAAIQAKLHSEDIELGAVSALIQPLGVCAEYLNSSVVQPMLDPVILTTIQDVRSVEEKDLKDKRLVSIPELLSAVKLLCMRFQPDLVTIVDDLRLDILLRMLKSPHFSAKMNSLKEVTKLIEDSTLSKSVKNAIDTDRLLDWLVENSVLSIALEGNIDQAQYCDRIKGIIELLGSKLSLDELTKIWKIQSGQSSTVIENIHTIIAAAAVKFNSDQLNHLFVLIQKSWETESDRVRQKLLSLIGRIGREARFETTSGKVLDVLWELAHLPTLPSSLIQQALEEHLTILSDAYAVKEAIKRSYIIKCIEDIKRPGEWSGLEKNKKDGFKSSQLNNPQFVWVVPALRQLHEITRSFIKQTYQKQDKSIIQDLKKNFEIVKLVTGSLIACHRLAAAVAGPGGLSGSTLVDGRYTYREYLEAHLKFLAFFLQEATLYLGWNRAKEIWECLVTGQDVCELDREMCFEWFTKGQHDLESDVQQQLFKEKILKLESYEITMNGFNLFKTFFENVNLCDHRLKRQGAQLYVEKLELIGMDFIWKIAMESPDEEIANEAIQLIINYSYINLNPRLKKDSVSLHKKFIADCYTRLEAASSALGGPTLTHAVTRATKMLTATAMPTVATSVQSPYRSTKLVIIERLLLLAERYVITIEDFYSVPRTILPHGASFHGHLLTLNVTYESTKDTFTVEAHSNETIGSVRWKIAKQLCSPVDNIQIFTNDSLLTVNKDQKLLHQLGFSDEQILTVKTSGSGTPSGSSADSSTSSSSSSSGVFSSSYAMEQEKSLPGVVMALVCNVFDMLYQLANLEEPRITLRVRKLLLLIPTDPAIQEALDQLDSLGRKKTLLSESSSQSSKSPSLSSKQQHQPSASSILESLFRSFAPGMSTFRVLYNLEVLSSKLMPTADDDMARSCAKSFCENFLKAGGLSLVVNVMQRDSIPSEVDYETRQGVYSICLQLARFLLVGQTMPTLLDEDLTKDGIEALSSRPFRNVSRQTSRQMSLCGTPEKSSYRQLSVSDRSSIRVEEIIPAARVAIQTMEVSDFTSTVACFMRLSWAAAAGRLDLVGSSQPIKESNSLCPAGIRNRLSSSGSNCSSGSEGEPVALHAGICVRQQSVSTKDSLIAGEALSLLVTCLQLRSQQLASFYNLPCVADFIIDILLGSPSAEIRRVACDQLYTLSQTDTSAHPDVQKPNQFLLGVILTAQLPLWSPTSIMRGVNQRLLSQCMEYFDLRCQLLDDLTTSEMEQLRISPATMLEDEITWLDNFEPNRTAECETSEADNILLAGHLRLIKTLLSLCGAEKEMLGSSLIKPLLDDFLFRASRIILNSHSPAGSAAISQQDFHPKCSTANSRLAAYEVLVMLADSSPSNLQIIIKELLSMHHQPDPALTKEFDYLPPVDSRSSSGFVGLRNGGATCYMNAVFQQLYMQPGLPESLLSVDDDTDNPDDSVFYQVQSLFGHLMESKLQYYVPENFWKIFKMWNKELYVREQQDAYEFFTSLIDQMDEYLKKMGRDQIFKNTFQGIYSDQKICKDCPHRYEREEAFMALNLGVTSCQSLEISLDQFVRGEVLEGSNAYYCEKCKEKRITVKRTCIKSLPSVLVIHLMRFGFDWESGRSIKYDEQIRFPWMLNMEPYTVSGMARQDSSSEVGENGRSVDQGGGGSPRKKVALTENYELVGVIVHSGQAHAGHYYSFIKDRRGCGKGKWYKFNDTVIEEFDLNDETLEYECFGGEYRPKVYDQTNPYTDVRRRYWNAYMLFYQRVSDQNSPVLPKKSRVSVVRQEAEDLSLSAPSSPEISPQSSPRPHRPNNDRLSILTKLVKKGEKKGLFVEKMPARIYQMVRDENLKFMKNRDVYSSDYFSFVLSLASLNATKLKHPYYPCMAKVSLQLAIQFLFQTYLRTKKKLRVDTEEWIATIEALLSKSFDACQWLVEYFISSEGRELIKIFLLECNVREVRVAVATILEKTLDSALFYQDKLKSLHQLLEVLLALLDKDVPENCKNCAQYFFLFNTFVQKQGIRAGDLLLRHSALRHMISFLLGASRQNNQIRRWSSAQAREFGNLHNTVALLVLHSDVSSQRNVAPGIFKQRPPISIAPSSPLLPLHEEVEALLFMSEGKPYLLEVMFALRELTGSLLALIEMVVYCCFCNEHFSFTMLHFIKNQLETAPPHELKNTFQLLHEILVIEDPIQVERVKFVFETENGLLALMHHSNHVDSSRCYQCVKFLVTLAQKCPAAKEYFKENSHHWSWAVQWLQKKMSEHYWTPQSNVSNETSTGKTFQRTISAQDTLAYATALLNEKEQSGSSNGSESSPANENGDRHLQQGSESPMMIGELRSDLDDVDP
Summary of the method: as §1

[4] = biological target: T3, USP25 (UniProt Q9UHP3)
T3 sequence (whole entry): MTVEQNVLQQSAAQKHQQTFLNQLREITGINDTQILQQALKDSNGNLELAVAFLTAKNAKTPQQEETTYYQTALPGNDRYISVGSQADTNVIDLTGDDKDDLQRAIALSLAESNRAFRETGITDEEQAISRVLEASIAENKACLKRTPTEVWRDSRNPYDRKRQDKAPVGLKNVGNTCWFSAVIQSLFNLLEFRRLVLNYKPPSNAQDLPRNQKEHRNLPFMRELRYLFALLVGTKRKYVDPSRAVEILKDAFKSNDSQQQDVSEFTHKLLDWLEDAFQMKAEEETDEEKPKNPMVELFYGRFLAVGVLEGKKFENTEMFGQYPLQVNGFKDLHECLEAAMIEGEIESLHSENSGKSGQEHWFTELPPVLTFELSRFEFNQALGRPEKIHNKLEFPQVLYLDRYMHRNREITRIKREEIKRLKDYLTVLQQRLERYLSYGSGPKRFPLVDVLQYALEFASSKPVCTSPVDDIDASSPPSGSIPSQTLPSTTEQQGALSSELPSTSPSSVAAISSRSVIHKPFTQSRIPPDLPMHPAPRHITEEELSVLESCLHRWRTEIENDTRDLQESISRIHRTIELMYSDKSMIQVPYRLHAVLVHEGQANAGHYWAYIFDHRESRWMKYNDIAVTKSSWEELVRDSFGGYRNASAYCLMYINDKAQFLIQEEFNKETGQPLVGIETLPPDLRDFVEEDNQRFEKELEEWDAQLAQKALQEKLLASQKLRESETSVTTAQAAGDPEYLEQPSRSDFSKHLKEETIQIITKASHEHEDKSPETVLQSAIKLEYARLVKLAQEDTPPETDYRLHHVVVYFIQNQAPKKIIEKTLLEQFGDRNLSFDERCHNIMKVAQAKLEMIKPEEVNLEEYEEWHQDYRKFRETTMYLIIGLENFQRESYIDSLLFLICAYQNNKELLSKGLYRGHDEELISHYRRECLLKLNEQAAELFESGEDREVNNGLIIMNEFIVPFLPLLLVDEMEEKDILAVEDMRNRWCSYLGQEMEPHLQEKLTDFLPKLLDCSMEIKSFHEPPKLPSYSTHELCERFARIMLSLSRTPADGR
Summary of the method: as §1

[5] = biological target: T4, USP28 (UniProt Q96RU2)
T4 sequence (whole entry): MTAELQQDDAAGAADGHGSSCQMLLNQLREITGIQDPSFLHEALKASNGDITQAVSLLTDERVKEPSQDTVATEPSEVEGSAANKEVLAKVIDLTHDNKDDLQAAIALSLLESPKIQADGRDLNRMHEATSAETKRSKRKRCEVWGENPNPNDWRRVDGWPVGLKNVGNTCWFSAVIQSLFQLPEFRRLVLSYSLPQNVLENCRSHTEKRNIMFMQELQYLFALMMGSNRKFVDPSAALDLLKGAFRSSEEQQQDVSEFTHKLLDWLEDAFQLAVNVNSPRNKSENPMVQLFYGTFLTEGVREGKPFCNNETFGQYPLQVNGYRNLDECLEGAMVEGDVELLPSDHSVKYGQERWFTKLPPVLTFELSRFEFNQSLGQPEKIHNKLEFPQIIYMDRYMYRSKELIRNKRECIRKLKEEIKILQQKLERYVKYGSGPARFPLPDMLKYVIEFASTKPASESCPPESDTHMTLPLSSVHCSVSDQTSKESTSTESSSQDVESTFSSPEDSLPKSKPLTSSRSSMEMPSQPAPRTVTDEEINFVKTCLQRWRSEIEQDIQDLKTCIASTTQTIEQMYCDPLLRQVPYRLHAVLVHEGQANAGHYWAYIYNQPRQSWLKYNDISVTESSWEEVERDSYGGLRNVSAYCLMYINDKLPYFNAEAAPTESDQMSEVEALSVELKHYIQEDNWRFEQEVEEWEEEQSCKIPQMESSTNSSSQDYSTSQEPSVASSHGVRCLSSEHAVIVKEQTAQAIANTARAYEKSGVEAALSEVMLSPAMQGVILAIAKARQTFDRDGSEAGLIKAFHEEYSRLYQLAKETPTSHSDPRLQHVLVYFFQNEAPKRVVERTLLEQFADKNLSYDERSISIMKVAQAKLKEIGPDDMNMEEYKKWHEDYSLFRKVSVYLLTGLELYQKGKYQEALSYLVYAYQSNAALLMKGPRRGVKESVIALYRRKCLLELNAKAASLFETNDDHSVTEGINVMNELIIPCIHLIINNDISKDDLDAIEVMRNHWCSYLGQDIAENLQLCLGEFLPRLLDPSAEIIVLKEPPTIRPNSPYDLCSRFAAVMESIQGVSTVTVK
Summary of the method: as §1

Question: Which results are given for `CN(C)C(=O)c1ccc(NC(=O)CCl)cc1`?
Answer: log2 ratio of Biotin-Ahx-Ub-VS probe labelling [1]: -0.166; log2 ratio of Biotin-Ahx-Ub-VS probe labelling [2]: -0.0455; log2 ratio of Biotin-Ahx-Ub-VS probe labelling [3]: -0.00912; log2 ratio of Biotin-Ahx-Ub-VS probe labelling [4]: -1.1 (active); log2 ratio of Biotin-Ahx-Ub-VS probe labelling [5]: -1.47 (active)
